# This is a sample that favours compounds with a hit; in the whole collection about 7.3% have one here.
# VACV Venus inh: qHTS for Stage-Specific Inhibitors of Vaccinia Orthopoxvirus: Venus Reporter Primary qHTS; Vaccinia virus Venus reporter expression, fluorescence; Potency, µM (series often up to 36.5 µM), without a hit: top-dose activity change, negative = inhibition, usual class: inhibitors; 0.46% of 330,000 active; AID 720580, 2013; calls by dose curve; tested in A549 cells; note: potency is the fitted concentration of half-maximal effect; nearly all actives have a fitted effect of over 30% in size
# HCMV inh: qHTS Assay for inhibitors of the human cytomegalovirus (HCMV); HFF cells, HCMV-luciferase reporter, 72 h; stronger effect = lower value; activity change, negative = inhibition, % at 57.5 µM; 4.5% of 410,000 active; AID 1259415, 2018; in the data active = activity change below about -60%; inconclusive = no clear call, values can overlap the other calls; inactive = above about -39%
#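 Luciferase read-out from HCMV-luciferase-infected HFFs (MOI 1 PFU/cell) 72 h post infection at 37C; compounds added after 16 h cell attachment; activity normalized between buffer-only basal and Salinomycin (10uM) inhibitor controls.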
# Vaccinia mCherry: qHTS for Stage-Specific Inhibitors of Vaccinia Orthopoxvirus: mCherry Reporter Primary qHTS; AID 720579, 2013; Vaccinia virus mCherry reporter infection, fluorescence; Potency, µM (titrated, usually from 36.5 µM), for the others: top-dose activity change, negative = inhibition, most hits filed as inhibitors; 0.63% of 310,000 active; calls by dose curve; tested in A549 cells; note: potency is the fitted concentration of half-maximal effect; nearly all actives have a fitted effect of over 35% in size
# FMDV antiviral: High Throughput Screening for Foot and Mouth Disease Virus Antivirals | FMDV antiviral cell-based qHTS | Potency, µM (highest dose often 57.9 µM), for the others: at the top dose activity change, negative = inhibition, usual class: inhibitors | AID 1159524, 2015 | 1.2% of 410,000 active; calls by dose curve; tested in HEK293T cells; note: read-out not given here; potency is the fitted concentration of half-maximal effect; nearly all actives have a fitted effect of over 45% in size
# HCV inh: qHTS Assay for Inhibitors of Hepatitis C Virus (HCV). Huh7.5.1 HCVcc-Cre infection, luciferase reporter, 44 h. Potency, µM (titrated, usually from 41.8 µM), for the others: at the highest dose activity change, negative = inhibition, hits mostly inhibitors. 3.4% of 340,000 active; active = well fitted inhibition curve with a large enough effect; inconclusive = small, poorly fitted or top-dose-only effect, or another doubt; inactive = no such curve, though single readings can be large or run the other way; note: potency is the fitted concentration of half-maximal effect
#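 Antiviral activity was scored by luciferase reporter output from cells infected with HCVcc-Cre (~0.5 moi) in presence of compound, 44 h infection period, cells seeded 1,000/well 4 h prior.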
# Active calls of the source: *; i = inactive; ? = inconclusive; · = not tested or not shown; ! = a repeat was not active; [ ] = dose if it differs, or a comment. % is set by controls: 0 for no effect and ±100 for the full control effect.
SMILES,VACV Venus inh,HCMV inh,Vaccinia mCherry,FMDV antiviral,HCV inh
CC(c1ccccc1)N1C(=O)c2ccc(C(=O)Nc3ccccc3C(=O)O)cc2C1=O (configuration not stated),·,-80*,·,20%,-1%
COc1ccc(S[C@]2(c3nc(C)no3)CC(=O)N(c3ccc(OC)cc3)[C@@H]2c2ccc(OC)cc2)cc1,·,-8,·,·,·
Cc1ccc(NS(=O)(=O)c2ccc3c(c2)NC(=O)CCS3)cc1F,-19%,-35,?,0%,-10%
CCc1cc2c(cc3c(=O)n(CC(=O)NCCc4ccccc4)ncn32)s1,-19%,12,-3%,5%,·
O=C(c1cnsn1)N1CCOc2ccc(CN3CCOCC3)cc2C1,-9%,·,-12%,18%,·
CCOC(=O)C1(C)C=C(Nc2ccc(O)cc2)C(=O)N1c1ccc(O)cc1 (configuration not stated),-7%,-70*,i,-14%,4%
c1ccc(-n2cnnc2SCc2cn3ccsc3n2)cc1,·,-11,·,29%,16%
CCOc1ccc(C2C(C(=O)c3ccc(C)o3)=C(O)C(=O)N2Cc2cccnc2)cc1 (configuration not stated),2%[7.34 µM],?,26%[7.34 µM],3%,7%
COC(=O)c1ccc(COC(=O)c2ccc(CS(=O)(=O)c3ccc(C)cc3)cc2)cc1,-8%,34,1%,5%,4%
CCc1nc(Nc2ccc(OC)c(OC)c2)c2nnn(Cc3ccccc3Cl)c2n1,?,?,·,25µM*,?
Nc1cc(=O)[nH]c(SCc2ccc(Cl)cc2Cl)n1,·,-60*,·,?,3.2µM*
COC(=O)[C@]12C[C@H](CC(=O)NCC34CC5CC(CC(C5)C3)C4)C(=O)N(CCC3=CCCCC3)C1=C[C@H](COCc1ccccc1)O[C@@H]2C,·,50,·,·,·
O=C(Cn1nnc(-c2ccccc2)n1)N/N=C/c1cc([N+](=O)[O-])ccc1O,5%,-73*,-5%,3%,?
Cn1c(=O)n(CCc2ccccc2)c(=O)c2c1ncn2Cc1ccccc1,?,21,-12%,-10%,?
Cc1ccc(-n2ncc3c(N4CCCCCC4)ncnc32)cc1C,7%,-98*,11%,56µM*,·
CCOC(=O)Cn1cc(C(=O)c2cccs2)c2ccccc21,-4%,100,-11%,-1%,8.9µM*
O=C(Nc1cccc(F)c1)c1ccc2c(c1)N(Cc1ccccc1)C(=O)c1ccccc1S2(=O)=O,-17%,-89*,-24%,0%,·
Cc1ccc(C(O)c2ncc(-c3ccccc3)[nH]2)c(C)c1 (configuration not stated),0%,-10,31%,49%,·
COc1ccc(/C=N/Nc2cc(C)nc3c(C)cccc23)cc1,·,-24,·,24%,13µM*
O=C(Cn1c(=O)n(-c2cccc(Cl)c2)c(=O)c2sc3ccccc3c21)N1CCCC1,-9%,-81*,-7%,-6%,·
Cc1cc(N=O)no1,·,4,·,·,·
O=C(O)c1ccccc1C(=O)Nc1ccc(Oc2cccc3ccccc23)cc1,-7%,-64*,?,?,-1%
Cc1cc(NC(=O)NC(=O)c2ccccc2NC(=O)CN)ccc1Oc1ncc(Br)cn1,?,-84*,-23%,-5%,?
Cc1ccc(C)c(OCCC(=O)OCC(=O)NCCc2ccc(S(N)(=O)=O)cc2)c1,-13%,-39,-15%,-14%,21%
Cc1ccc(Nc2nnc(SCC(=O)Nc3cccc(S(=O)(=O)NC4=NCCCCC4)c3)s2)c(C)c1,-20%,-13,-16%,32µM*,-20%
SMILES,VACV Venus inh,HCMV inh,Vaccinia mCherry,FMDV antiviral,HCV inh
CCOc1cc(/C=N/O)ccc1OCc1ccc([N+](=O)[O-])cc1,-28%,-11,-2%,-6%,?
O=C(CCN1C(=O)/C(=C/c2ccc(F)cc2)SC1=S)NNC(=O)c1ccncc1,-11%,-21,i,19%,-6%
Cc1cccc(N2C(=O)CSC23C(=O)N(CC(=O)NCc2ccccc2Cl)c2ccccc23)c1 (configuration not stated),-7%,9,-18%,-16%,·
O=S(=O)(c1ccc(-c2cnc(C3CC3)o2)cc1)N1CCN(c2ccc(F)cc2)CC1,-20%,-77*,?,0%,·
COC(=O)/C=C/C(=O)Nc1cccc(C(F)(F)F)c1,?,-74*,?,0%,8%
COc1ccc(CNC(=O)c2cnc(N3CCN(Cc4ccccc4C#N)C3=O)s2)cc1OC,·,0,·,·,·
O=C(CCN1C(=O)/C(=C\c2ccccc2)SC1=S)NNC(=O)c1cccnc1,-8%,-62*,-7%,0%,14%
